Laboratory results published in the supplement of paper PMC11628255, “Interference of metal ions on the bioluminescent signal of firefly, Renilla, and NanoLuc luciferases in high-throughput screening assays” (Frontiers in Chemistry, 2024).
± gives the standard deviation of the averaged measurements.

Tested on: firefly luciferase (FLuc)
Test: residual bioluminescent signal relative to negative (DMSO) control; higher = less interference (more residual luciferase signal)
Protocol: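 Purified luciferase (FLuc 10 nM + 10 uM D-luciferin; NLuc 10 pM + 10 uM furimazine; RLuc 50 pM + 2 uM coelenterazine) in 384-well plates; metal salt pre-incubated with enzyme 10 min at RT, substrate added and luminescence read after 10 min. Signal normalised to plate DMSO negative control (% N_VALUE = x/mean neg *100); triplicate wells at 0.01, 1 and 5 mM salt.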

[1] = metal salt concentration 0.01 mM, HEPES conditions (100 mM HEPES, 5 mM MgSO4, 10 uM ATP, pH 7.5)
[2] = metal salt concentration 0.01 mM, screening conditions (0.5 mM Tris, 50 mM glycine, 0.5 mM EDTA, 5 mM MgSO4, 10 uM ATP, pH 7.6)
[3] = metal salt concentration 1 mM, HEPES conditions (100 mM HEPES, 5 mM MgSO4, 10 uM ATP, pH 7.5)
[4] = metal salt concentration 1 mM, screening conditions (0.5 mM Tris, 50 mM glycine, 0.5 mM EDTA, 5 mM MgSO4, 10 uM ATP, pH 7.6)
[5] = metal salt concentration 5 mM, HEPES conditions (100 mM HEPES, 5 mM MgSO4, 10 uM ATP, pH 7.5)
[6] = metal salt concentration 5 mM, screening conditions (0.5 mM Tris, 50 mM glycine, 0.5 mM EDTA, 5 mM MgSO4, 10 uM ATP, pH 7.6)

Structure (SMILES)	residual bioluminescent signal [1] [%]	residual bioluminescent signal [2] [%]	residual bioluminescent signal [3] [%]	residual bioluminescent signal [4] [%]	residual bioluminescent signal [5] [%]	residual bioluminescent signal [6] [%]
[Cl][Sn][Cl] [tin(II) chloride]	41.7 ± 13	90.8 ± 3.9	1.22 ± 0.41	0.369 ± 0.12	1.9 ± 0.62	0.553 ± 0.079
O=[N+]([O-])[O-].[K+] [potassium nitrate]	111 ± 4.3	100.2 ± 0.6	116 ± 12	98.6 ± 7	86.1 ± 12	65.5 ± 7.8
O=[N+]([O-])[O-].O=[N+]([O-])[O-].[Ca+2] [calcium nitrate]	70 ± 9.6	75.6 ± 6.7	67.2 ± 14	60.2 ± 8.9	29.2 ± 2.8	24.5 ± 3.4
O=[N+]([O-])[O-].O=[N+]([O-])[O-].[Cd+2] [cadmium nitrate]	2.44 ± 1.8	95.2 ± 4.7	1.09 ± 0.62	0.343 ± 0.12	1.09 ± 0.62	0.211 ± 0.17
O=[N+]([O-])[O-].O=[N+]([O-])[O-].[Pb+2] [lead(II) nitrate]	3.12 ± 1.6	93.3 ± 4.7	0.814 ± 0.41	0.685 ± 0.48	0.95 ± 0.23	0.343 ± 0.17
O=[N+]([O-])[O-].O=[N+]([O-])[O-].[Zn+2] [zinc nitrate]	3.8 ± 1.2	81.5 ± 7.4	1.49 ± 0.85	0.817 ± 0.28	1.09 ± 0.85	0.316 ± 0.079
